Test results taken from PubChem BioAssay AID1851 (National Center for Advancing Translational Sciences (NCATS), 2009).
Where “and” joins values, the source holds several entries; their conditions need not be identical. Equal values may be shown once. Screen size: about 16,000 compounds; about 2,600 (16%) were called active. Another 20% or so got no clear call; they are omitted. This is one part of a sample in which actives are shown more often than they occur. The call rests on the fitted dose curve; in most records, active means well fitted curve in the direction sought with a large enough effect; inconclusive means small, poorly fitted or top-dose-only effect, or effect the other way; inactive means no such curve, though single readings can be large or run the other way. Some compounds were tested as several samples or in several runs, with calls that do not always agree.

target: Cytochrome P450 2D6 (Homo sapiens) (UniProt P10635); experiment: Cytochrome panel assay with activity outcomes; conditions: recombinant CYP, pro-luciferin dealkylation, luminescence, p450-cyp2d6; series mostly up to 57.1 µM; activity, negative = inhibition: at the top concentration
On the % scale 0 is the no-effect control and ±100 the full control effect.

Chain of Cytochrome P450 2D6 (Homo sapiens) (P10635 whole entry, looked up): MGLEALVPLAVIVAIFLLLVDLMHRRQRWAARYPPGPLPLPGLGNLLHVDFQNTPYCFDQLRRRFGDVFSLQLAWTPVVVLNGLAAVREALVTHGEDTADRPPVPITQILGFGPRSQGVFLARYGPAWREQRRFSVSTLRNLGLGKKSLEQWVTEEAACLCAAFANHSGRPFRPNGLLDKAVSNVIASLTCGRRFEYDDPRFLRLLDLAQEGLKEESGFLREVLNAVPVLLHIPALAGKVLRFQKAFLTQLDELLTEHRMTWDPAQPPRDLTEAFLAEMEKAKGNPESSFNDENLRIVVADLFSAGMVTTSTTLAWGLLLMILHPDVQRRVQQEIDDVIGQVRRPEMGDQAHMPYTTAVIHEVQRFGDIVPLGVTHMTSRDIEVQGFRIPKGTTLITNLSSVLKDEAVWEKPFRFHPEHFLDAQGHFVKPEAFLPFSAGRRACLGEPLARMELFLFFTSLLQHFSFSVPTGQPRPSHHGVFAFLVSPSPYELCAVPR

Row | Structure (SMILES) | activity, negative = inhibition | AC50
1 | COc1ccc(NC(=O)N2CC[C@@]3(CCCN(C(=O)Oc4ccccc4)C3)C2)cc1 |  | 6.31 µM (active)
2 | C[N+](C)(C)CC#CCN1CCCC1=O |  | inactive and 3.98 µM (active)
3 | CCC1=C(C[C@H]2NCCc3cc(OC)c(OC)cc32)C[C@H]2c3ccccc3CCN2C1 |  | 0.316 µM (active)
4 | C[C@]12CC[C@@H]3C(=CCc4cc(O)ccc43)[C@@H]1CCC2=O | -5.94% [at 25.6 µM] (inactive) | 
5 | C=C1C/C(=C\C)C(=O)O[C@@H]2CCN3CC=C(COC(=O)[C@@]1(C)O)[C@H]23 | 3.61% [at 25.6 µM] (inactive) | 
6 | N[C@@H]1C=CC=C(C(=O)O)C1 | 1.21% (inactive) | 
7 | Nc1nc(N)c(Cn2ccnc2)c(=O)[nH]1 | -11.4% [at 11.4 µM] (inactive) | 
8 | NC(=O)CI | -9.38% (inactive) | 
9 | CC(C)C[C@H]1C(=O)N2CCC[C@@H]2[C@@]2(O)O[C@](NC(=O)[C@@H]3C=C4c5cccc6[nH]cc(c56)C[C@@H]4N(C)C3)(C(C)C)C(=O)N12 | -5.32% [at 25.6 µM] (inactive) | 
10 | O=C1CCCN1CC#CCN1CCCC1 |  | inactive and 7.94 µM (active)
11 | O=C(CCN1CC2CCC(CC2)C1)c1cccs1 |  | 2 µM (active)
12 | CCOP(=O)(CN(CC)CCNP(=O)(OCC)OCC)OCC | 7.73% (inactive) | 
13 | COCCCn1c(N)c(C(=O)Nc2sc3c(c2C(=O)OC)CCCC3)c2nc3ccccc3nc21 | 6.62% (inactive) | 
14 | Oc1ccc2c3c1O[C@H]1c4[nH]c5c(c4C[C@@]4(O)[C@@H](C2)N(CC2CC2)CC[C@]314)C[C@]1(O)[C@H]2Cc3ccc(O)c4c3[C@@]1(CCN2CC1CC1)[C@@H]5O4 | -4.33% (inactive) | 
15 | Cc1ccc(C2(c3ccc(C)c(O)c3C)CCN(C)CC2)c(C)c1O | -18.9% [at 11.4 µM] (inactive) | 
16 | CCN1C[C@]2(C)CC[C@H](OC)[C@@]34[C@@H]2[C@H](OC(C)=O)[C@]2(OCO[C@@]25C[C@@H](OC)[C@@H]2C[C@@]3(O)[C@H]5[C@@H]2OC)[C@H]14 | -2.5% [at 25.6 µM] (inactive) | 
17 | Cc1c(C(=O)c2ccc3ccccc3c2)c2cccc3c2n1[C@H](CN1CCOCC1)CO3 | -4.76% (inactive) | 
18 | CC[n+]1c(/C=C/N(C)c2ccccc2)sc2ccc(Cl)cc21 |  | 0.0112 µM (active)
19 | CC(C)Oc1cc(-n2c(=S)[nH]c3ccccc3c2=O)c(Cl)cc1Cl | -18.2% (inactive) | 
20 | CC[C@@H]1CN2CCc3cc(OC)c(OC)cc3[C@H]2C[C@@H]1C[C@@H]1NCCc2cc(OC)c(OC)cc21 | 3.48% (inactive) | 
21 | Nc1nc(N)c(N=Nc2ccc([As](=O)(O)O)cc2)c(=O)[nH]1 | 13.1% [at 11.4 µM] (inactive) | 

Row | Structure (SMILES) | activity, negative = inhibition | AC50
22 | CCOC(=O)Cn1cc(C(=O)c2ccccc2F)c2ccccc21 | -14.1% (inactive) | 
23 | COc1c2c(cc3c1OCO3)CCN(C)C2 |  | 3.98 µM (active)
24 | CC(=O)O[C@H]1CC[C@@]2(C)[C@@H](CC[C@H]3[C@H]2CC(=O)[C@]2(C)[C@@H]3C[C@@H](N3CC3)[C@H]2C(C)=O)C1 | -8.74% [at 11.4 µM] (inactive) | 
25 | NC(N)=NCCC[C@H](N)C(=O)O | 8.61% (inactive) | 
26 | CC(C)NP(=O)(NC(C)C)OP(=O)(NC(C)C)NC(C)C | 10.5% (inactive) | 
27 | CN1CCC(c2c[nH]c3ccc(O)cc23)CC1 | -0.301% (inactive) | 
28 | C[C@@]12CCC(=O)C=C1C=C[C@H]1[C@H]3CC[C@](O)(CCC(=O)O)[C@]3(C)CC[C@@H]12 | 2.47% [at 25.6 µM] (inactive) | 
29 | CN1C[C@H](CO)C=C2c3cccc4[nH]cc(c34)C[C@@H]21 |  | 0.126 µM (active)
30 | COc1ccn(C)c(=O)c1C#N | -5.47% [at 25.6 µM] (inactive) | 
31 | NC(N)=NCCN=C(N)N | -4.24% [at 11.4 µM] (inactive) | 
32 | O=C(c1ccco1)N1CCC[C@@]2(CCN(Cc3ccncc3)C2)C1 |  | 12.6 µM (active)
33 | Cn1c[n+](C)cc1C(O)c1ccccc1 (stereo unspecified) |  | inactive
34 | CC(C)(C)C(=O)CP(=O)(O)O | -2.59% [at 11.4 µM] (inactive) | 
35 | COc1cc2c(cc1OC)[C@]13CC[N@+]4(C)CC5=CCO[C@H]6CC(=O)N2[C@@H]1[C@@H]6[C@@H]5C[C@]34O | -2.44% [at 11.4 µM] (inactive) | 
36 | N#Cc1cccc(NC(=O)N2CCCC3(CCN(C(=O)Oc4ccccc4)CC3)C2)c1 | -9.57% (inactive) | 
37 | c1ccc(CCN2CCOCC2)nc1 | 13.9% [at 11.4 µM] (inactive) | 
38 | C=C[C@]12CN(C)[C@H]3C1[C@@]1(C(=O)Nc4ccccc41)[C@H]1C[C@H]2[C@H]3CO1 | -2.6% [at 25.6 µM] (inactive) | 
39 | NCCc1c[nH]c2ccc(O)cc12 | -15.6% (inactive) | 
40 | Cc1ccc(S(=O)ON2CCC(C(=O)O)(c3ccccc3)CC2)cc1 (stereo unspecified) | 20.9% [at 11.4 µM] (inactive) | 
41 | O=C(O)[C@@H]1[C@H](C(=O)O)[C@]2(Cl)C(Cl)=C(Cl)[C@@]1(Cl)C2(Cl)Cl | -8.74% [at 11.4 µM] (inactive) | 
